Results filed as inconclusive are left out. The source made the active and inactive calls. Unless noted, calls follow the shape of the dose curve; as a rule, active = well fitted curve in the direction sought with a large enough effect in the repeat runs; inconclusive = weak or mixed curves; inactive = no such curve, though single readings can be large; an effect the other way counts as inactive or inconclusive.
What was measured:
[1] = qHTS assay to identify small molecule agonists of the sonic hedgehog signaling (Shh) pathway (AID 1259368; calls by dose curve;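 also: NIH/3T3-derived 3T3Gli1-Luc cells carrying a stable Gli1-driven firefly luciferase reporter; series mostly up to about 92 µM; nearly all actives have a fitted effect of over 15% in size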)
How it was run: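 Steps: seed 3T3 Gli1-Luc cells, incubate 4 hr at 37 C, pin-transfer compounds in DMSO alongside a positive control, incubate 24 hr, add luciferase detection reagent, wait 30 min at room temperature, read luminescence.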

[2] = qHTS assay to identify small molecule antagonists of the sonic hedgehog signaling (Shh) pathway (AID 1259369; calls by dose curve; also: nearly all actives have a fitted effect of over 45% in size)
How it was run: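 Inhibition of Shh signalling is measured as reduced Gli1-response-element firefly luciferase output in an NIH/3T3-derived stable reporter clone stimulated with conditioned medium for 24hr.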

[3] = target: Estrogen receptor beta (Homo sapiens) (UniProt Q92731); test: qHTS assay to identify small molecule agonists of the estrogen receptor beta (ER-beta) signaling pathway (AID 1259377; active = well fitted activation curve with a large enough effect in the signal ratio in the repeat runs, not every such curve was filed as active; the % refers to the signal ratio)
How it was run: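 A UAS-controlled beta-lactamase reporter in ER-beta-UAS-bla HEK293T cells reports receptor activation. Compounds act for 16 hr at 37C in 2% charcoal-stripped serum, and a FRET substrate is read by fluorescence after 2 hours.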

[4] = target: Estrogen receptor beta (Homo sapiens) (UniProt Q92731); test: qHTS assay to identify small molecule antagonists of the estrogen receptor beta (ER-beta) signaling pathway (AID 1259378; active = well fitted inhibition curve with a large enough effect in the signal ratio in the repeat runs, not every such curve was filed as active; the % refers to the signal ratio)
How it was run: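 Antagonist mode: compounds added to beta-lactamase reporter HEK293T ER-beta-UAS cells stimulated with E2 (1nM final), 16 hr at 37C. LiveBLAzer B/G FRET substrate, 2 hours room temperature, fluorescence read-out.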

[5] = qHTS assay to identify small molecule agonists of the estrogen receptor beta (ER-beta) signaling pathway - cell viability counter screen (AID 1259380); also: nearly all actives have a fitted effect of over 30% in size
How it was run: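 Same-well viability counter screen. Cells: ER-beta-UAS-bla HEK293T, plated 6 hr before compound, in 2% charcoal-stripped FBS. Compound exposure 16 hr, 37C; viability by CellTiter-Glo luminescence after 30 min at room temperature.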

[6] = qHTS assay to identify small molecule antagonists of the estrogen receptor beta (ER-beta) signaling pathway - cell viability counter screen (AID 1259382);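 also: HEK293T cells carrying ER-beta-UAS-bla reporter stimulated with estradiol; series mostly up to about 92 µM; nearly all actives have a fitted effect of over 55% in size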
How it was run: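 Following a 6 hr plating period, HEK293T cells carrying a UAS-driven beta-lactamase reporter under ER-beta control received compounds and 1nM E2 (final). After 16 hr at 37C and 2 hr substrate loading, CellTiter-Glo luminescence indicated viability.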

[7] = target: Estrogen receptor (Homo sapiens) (UniProt P03372); test: qHTS assay to identify small molecule agonists of the estrogen receptor alpha (ER-alpha) signaling pathway in the presence of an antagonist (AID 1259383; calls by dose curve; also: top concentration of the series differs between compounds; nearly all actives have a fitted effect of over 15% in size)
How it was run: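 Cells are hormone-deprived for 5 days (charcoal-stripped FBS, no phenol red), plated for 24hr, spiked with 10.0nM ICI-182,780, then dosed at 15 concentrations. After 22hr at 37C, ONE-Glo luminescence reports ERE-luciferase activity.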

[8] = target: Thyrotropin receptor (Homo sapiens) (UniProt P16473); test: qHTS assay to identify small molecule antagonists of the thyroid stimulating hormone receptor (TSHR) signaling pathway (AID 1259385; calls by dose curve; also: nearly all actives have a fitted effect of over 20% in size)
How it was run: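 Antagonist mode: compound-treated TSHR-expressing HEK293 cells were stimulated with 1.5 ng/mL TSH (final) in presence of Ro20-1724 for 30 min at RT. HTRF cAMP detection after 1 h; each compound tested at 15 concentrations, triplicate.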

[9] = target: Progesterone receptor (Homo sapiens) (UniProt P06401); test: qHTS assay to identify small molecule agonists of the progesterone receptor (PR) signaling pathway (AID 1346784; calls by dose curve; also: nearly all actives have a fitted effect of over 30% in size)
How it was run: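 Agonist mode, quantitative HTS format in a HEK 293T line expressing a UAS-controlled beta-lactamase reporter; 16 hr compound exposure at 37C in 2% charcoal-stripped FBS, then LiveBLAzer B/G FRET fluorescence.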

[10] = target: Progesterone receptor (Homo sapiens) (UniProt P06401); test: qHTS assay to identify small molecule antagonists of the progesterone receptor (PR) signaling pathway (AID 1346795; active = well fitted inhibition curve with a large enough effect in the signal ratio in the repeat runs, not every such curve was filed as active; the % refers to the signal ratio)
How it was run: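 HEK293T PR-UAS-bla reporter cells in charcoal-stripped serum (2%) received compound after a 6 hr settling period, followed by R5020 agonist at 1 nM final; 16 hr incubation preceded the FRET substrate step and fluorescence measurement.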

[11] = qHTS assay to identify small molecule antagonists of the progesterone receptor (PR) signaling pathway - cell viability counter screen (AID 1346798); also: series mostly up to about 92 µM; nearly all actives have a fitted effect of over 50% in size
How it was run: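 Same-well multiplex: after 16 hr at 37C with compound and R5020 stimulation, HEK293T cells carrying a UAS-bla reporter received LiveBLAzer substrate (2 hr RT), then CellTiter-Glo (30 min RT) for luminescent viability.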

[12] = qHTS assay to identify small molecule antagonists of the TGF-beta/Smad signaling pathway - cell viability counter screen (AID 1346824); also: nearly all actives have a fitted effect of over 50% in size
How it was run: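 Cytotoxicity counter-screen run in the same wells as the beta-lactamase Smad reporter read: CellTiter-Glo luminescence after 30 min at room temperature. HEK 293T SBE-bla cells had 5 hr compound exposure at 37 C with TGF-beta1 (0.25 ng/mL stock).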

[13] = qHTS assay to identify small molecule agonists of the TGF-beta/Smad signaling pathway (AID 1346859; active = well fitted activation curve with a large enough effect in the signal ratio in the repeat runs, not every such curve was filed as active; the % refers to the signal ratio; also: series mostly up to about 77 µM)
How it was run: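 Smad-responsive beta-lactamase reporter cells (HEK 293T) received compounds from DMSO stocks after overnight attachment, were incubated 5 hr, then treated 2 hr with FRET substrate before dual-emission fluorescence measurement (405 nm excitation).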

[14] = target: Thyrotropin-releasing hormone receptor (Homo sapiens) (UniProt P34981); test: qHTS assay to identify small molecule antagonists of the thyrotropin-releasing hormone receptor (TRHR) signaling pathway (AID 1346877; active = well fitted inhibition curve with a large enough effect in the repeat runs, not every such curve was filed as active; also: series mostly up to about 51 µM)
How it was run: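 Cells (TRHR-HEK293) are plated and kept 18 h at 37 °C/5% CO2. A calcium-sensitive dye is added for 2 h, compound follows for 5 min at room temperature, and TRH is then given at 1 nM final.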

[15] = qHTS assay to identify small molecule agonists of the androgen receptor (AR) signaling pathway in the presence of an antagonist - cell viability counter screen (AID 1259379);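 also: MDA-kb2 human breast cancer cells carrying an MMTV luciferase reporter; series mostly up to about 92 µM; nearly all actives have a fitted effect of over 25% in size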
How it was run: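 Fluorescence from CellTiter-Fluor, added after 15 hr and read 1 hr later, gave cell viability. Cells were MDA-kb2 exposed to compounds (15 concentrations) in the presence of 3.0uM nilutamide at 37C, 0% CO2.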

[16] = qHTS assay to identify small molecule agonists or antagonists of the thyroid stimulating hormone receptor (TSHR) signaling pathway - wild type cell line counter screen (AID 1259384; calls by dose curve)
How it was run: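 Counter screen in untransfected Hek293: compounds (15-point titration, triplicate) plus phosphodiesterase inhibitor Ro20-1724 added after 18 h plating; 30 min RT. Intracellular cAMP via competitive d2/cryptate immunoassay, 1 h incubation.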

[17] = qHTS assay to identify small molecule agonists of the estrogen receptor alpha (ER-alpha) signaling pathway in the presence of an antagonist - cell viability counter screen (AID 1259386);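 also: series mostly up to about 92 µM; cells exposed to compounds for 22 h at 37 °C before the viability read; nearly all actives have a fitted effect of over 30% in size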
How it was run: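 Cells are starved of estrogens for 5 days in charcoal-stripped serum, seeded for 24hr and co-treated with ICI-182,780 (10.0nM final) and test compounds. After 22hr at 37C, viability is read as CellTiter-Fluor fluorescence.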

[18] = qHTS assay to identify small molecule agonists of the progesterone receptor (PR) signaling pathway - cell viability counter screen (AID 1346799; calls by dose curve; also: nearly all actives have a fitted effect of over 45% in size)
How it was run: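 Counter screen for cytotoxicity: compound-treated PR-UAS-bla HEK293T cells (16 hr, 37C, 5% CO2) were assayed with CellTiter-Glo, luminescence measured after 30 min at room temperature.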

[19] = qHTS assay to identify small molecule agonists of the TGF-beta/Smad signaling pathway - cell viability counter screen (AID 1346829); also: top concentration of the series differs between compounds; nearly all actives have a fitted effect of over 45% in size
How it was run: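 Tox21 qHTS format: SBE-bla HEK 293T cells treated with DMSO-dissolved compounds for 5 hr; CellTiter-Glo luminescence after 30 min at room temperature.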

Measured: Potency

Progesterone receptor (Homo sapiens), sequence (P06401 whole entry, looked up): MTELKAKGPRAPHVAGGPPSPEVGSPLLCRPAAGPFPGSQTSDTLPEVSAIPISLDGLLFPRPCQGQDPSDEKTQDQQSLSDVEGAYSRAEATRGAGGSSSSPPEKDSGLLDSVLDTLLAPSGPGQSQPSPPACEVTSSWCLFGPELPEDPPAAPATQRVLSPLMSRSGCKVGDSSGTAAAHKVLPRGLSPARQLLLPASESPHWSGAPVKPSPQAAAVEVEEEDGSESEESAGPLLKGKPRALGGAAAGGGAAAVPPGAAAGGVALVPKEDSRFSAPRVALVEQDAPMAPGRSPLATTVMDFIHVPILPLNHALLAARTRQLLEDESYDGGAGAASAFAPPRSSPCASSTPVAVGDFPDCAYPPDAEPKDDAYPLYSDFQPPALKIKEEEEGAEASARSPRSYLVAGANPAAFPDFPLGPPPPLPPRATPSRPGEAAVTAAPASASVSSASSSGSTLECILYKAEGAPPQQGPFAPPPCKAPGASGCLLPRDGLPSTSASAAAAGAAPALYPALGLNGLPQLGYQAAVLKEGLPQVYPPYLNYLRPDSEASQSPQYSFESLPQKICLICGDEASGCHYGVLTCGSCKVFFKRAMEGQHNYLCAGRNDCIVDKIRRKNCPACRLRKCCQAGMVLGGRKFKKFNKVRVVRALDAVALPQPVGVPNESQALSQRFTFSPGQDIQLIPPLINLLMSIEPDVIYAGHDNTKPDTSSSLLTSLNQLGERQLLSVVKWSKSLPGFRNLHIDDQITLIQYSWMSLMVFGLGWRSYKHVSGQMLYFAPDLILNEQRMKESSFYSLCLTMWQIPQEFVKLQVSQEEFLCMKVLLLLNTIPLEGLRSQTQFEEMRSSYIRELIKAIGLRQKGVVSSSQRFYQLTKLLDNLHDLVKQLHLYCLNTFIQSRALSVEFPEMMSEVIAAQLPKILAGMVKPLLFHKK
Thyrotropin-releasing hormone receptor (Homo sapiens), sequence (P34981 whole entry, looked up): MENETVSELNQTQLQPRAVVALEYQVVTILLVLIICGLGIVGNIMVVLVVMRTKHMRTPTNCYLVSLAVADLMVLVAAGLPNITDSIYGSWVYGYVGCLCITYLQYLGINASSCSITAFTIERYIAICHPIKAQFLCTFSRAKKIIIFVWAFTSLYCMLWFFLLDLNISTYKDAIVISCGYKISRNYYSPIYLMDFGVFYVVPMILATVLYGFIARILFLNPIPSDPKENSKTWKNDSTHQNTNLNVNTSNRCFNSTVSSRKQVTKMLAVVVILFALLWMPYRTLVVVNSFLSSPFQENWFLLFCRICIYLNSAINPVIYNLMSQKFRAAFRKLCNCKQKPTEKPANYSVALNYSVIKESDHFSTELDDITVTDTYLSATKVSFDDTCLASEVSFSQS
Thyrotropin receptor (Homo sapiens), sequence (P16473 whole entry, looked up): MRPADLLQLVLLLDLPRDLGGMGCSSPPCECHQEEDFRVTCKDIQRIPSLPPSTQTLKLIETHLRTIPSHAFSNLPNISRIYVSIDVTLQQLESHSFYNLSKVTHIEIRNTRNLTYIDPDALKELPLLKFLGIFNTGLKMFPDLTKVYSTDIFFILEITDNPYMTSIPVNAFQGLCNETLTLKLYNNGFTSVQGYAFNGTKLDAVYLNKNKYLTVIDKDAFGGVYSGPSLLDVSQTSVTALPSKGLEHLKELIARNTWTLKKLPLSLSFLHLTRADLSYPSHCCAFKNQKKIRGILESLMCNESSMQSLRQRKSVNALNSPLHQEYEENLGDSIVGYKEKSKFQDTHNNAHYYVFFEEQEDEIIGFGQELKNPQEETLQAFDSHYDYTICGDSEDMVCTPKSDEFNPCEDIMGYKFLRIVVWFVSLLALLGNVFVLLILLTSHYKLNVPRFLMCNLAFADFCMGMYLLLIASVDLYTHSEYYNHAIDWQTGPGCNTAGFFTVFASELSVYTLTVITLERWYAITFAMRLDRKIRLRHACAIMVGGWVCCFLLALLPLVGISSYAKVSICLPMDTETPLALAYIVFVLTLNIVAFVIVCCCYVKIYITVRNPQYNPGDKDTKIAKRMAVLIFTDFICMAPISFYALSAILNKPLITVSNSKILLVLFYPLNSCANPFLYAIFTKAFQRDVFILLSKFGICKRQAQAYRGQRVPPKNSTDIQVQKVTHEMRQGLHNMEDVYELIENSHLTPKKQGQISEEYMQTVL
Estrogen receptor beta (Homo sapiens), sequence (Q92731 whole entry, looked up): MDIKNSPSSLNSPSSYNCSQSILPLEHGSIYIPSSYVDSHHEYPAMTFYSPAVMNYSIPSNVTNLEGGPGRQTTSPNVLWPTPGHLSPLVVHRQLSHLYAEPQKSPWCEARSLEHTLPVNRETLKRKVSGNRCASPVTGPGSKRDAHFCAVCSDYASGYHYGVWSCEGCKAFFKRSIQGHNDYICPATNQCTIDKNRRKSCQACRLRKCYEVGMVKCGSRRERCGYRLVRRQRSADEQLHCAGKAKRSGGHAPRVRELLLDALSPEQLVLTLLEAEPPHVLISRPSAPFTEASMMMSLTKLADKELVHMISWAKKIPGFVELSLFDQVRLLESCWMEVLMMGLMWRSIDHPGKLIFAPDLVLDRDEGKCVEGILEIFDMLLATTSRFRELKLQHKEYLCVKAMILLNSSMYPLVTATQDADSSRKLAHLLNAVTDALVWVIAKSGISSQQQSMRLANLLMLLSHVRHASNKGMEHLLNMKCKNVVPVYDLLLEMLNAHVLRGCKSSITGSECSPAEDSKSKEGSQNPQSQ
Estrogen receptor (Homo sapiens), sequence (P03372 whole entry, looked up): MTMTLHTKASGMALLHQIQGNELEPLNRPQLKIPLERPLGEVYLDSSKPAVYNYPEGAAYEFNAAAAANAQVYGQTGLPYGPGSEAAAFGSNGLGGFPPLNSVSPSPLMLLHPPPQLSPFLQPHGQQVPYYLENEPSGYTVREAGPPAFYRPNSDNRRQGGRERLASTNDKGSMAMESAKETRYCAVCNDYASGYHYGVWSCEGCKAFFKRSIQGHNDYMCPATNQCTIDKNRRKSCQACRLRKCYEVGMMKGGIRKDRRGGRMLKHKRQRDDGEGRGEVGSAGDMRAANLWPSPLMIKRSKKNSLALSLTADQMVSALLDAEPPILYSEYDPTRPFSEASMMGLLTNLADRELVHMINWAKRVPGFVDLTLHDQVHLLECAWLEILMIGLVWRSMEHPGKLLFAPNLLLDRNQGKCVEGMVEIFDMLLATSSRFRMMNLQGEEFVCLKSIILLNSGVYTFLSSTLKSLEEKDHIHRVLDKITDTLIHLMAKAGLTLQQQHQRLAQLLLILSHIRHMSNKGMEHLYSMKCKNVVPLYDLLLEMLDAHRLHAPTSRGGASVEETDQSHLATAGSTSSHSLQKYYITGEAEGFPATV

O=C(O)CCNC(=O)c1ccc(N=Nc2ccc(O)c(C(=O)O)c2)cc1
inactive: [1] | [2] | [3] | [4] | [5] | [6] | [7] | [8] | [9] | [10] | [11] | [12] | [13] | [14]

CCCC=O
inactive: [1] | [2] | [3] | [4] | [15] | [5] | [16] | [8] | [17] | [10] | [11] | [18] | [12] | [13]

CO[Si](OC)(OC)OC
inactive: [1] | [2] | [3] | [4] | [15] | [5] | [6] | [16] | [8] | [17] | [9] | [10] | [11] | [18] | [12] | [19] | [13] | [14]

CCCCCCCCCCCCCCCCCCOCC(O)CO (stereo unspecified)
inactive: [1] | [2] | [3] | [4] | [15] | [6] | [7] | [16] | [8] | [9] | [10] | [11] | [12] | [13]

C[C@H]1O[C@@H](n2cc(F)c(=O)[nH]c2=O)[C@H](O)[C@@H]1O
inactive: [1] | [2] | [3] | [4] | [15] | [5] | [6] | [16] | [8] | [17] | [9] | [10] | [11] | [12] | [19] | [13] | [14]

Cc1ccccc1Br
inactive: [1] | [2] | [3] | [4] | [5] | [6] | [16] | [8] | [17] | [9] | [10] | [11] | [18] | [12] | [19] | [13] | [14]

CC1=CC(=O)CCC1
inactive: [1] | [2] | [3] | [4] | [15] | [5] | [6] | [16] | [8] | [17] | [9] | [10] | [11] | [18] | [12] | [13] | [14]

Source: PubChem BioAssay (Tox21)
